Data on six compounds can be found in article PMC5540273 (PLoS ONE, 2017).

SMILES strings stand for the structures.

Some test systems named below: PRKCQ; PRKD1; PRKD2; PRKD3; PRKG1; PRKG2; PRKX; PRP4; QSK; RAF1; RET; RIOK1; RIOK2; RIOK3; RIPK1; RIPK2; RIPK4; RIPK5.
Settings in all cases: concentration: 1 μM, replicates: in singlicate; n = 1
The next assay has as its system T1, PRKR.
T1 construct: gene EIF2AK2

The subject of a further assay is T2, PYK2.
T2 construct: gene PTK2B
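Also: KINOMEscan kinase panel screen.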

As for `Cc1c(Cn2ccn3c(=O)cc(N4CCOCC4)nc23)cccc1C(F)(F)F` [GSK2289044], the “%Inh” value with PRKCQ was determined as 3%; in the assay on PRKD1 it was 6%; in the assay on PRKD2, 19%; in the assay with PRKD3, 0%; in the assay on PRKG1, 0%; in the assay with PRKG2, 9%. Besides, the “%Inh” value was 4% with PRKR; 25% with PRKX; 0% in the assay on PRP4; 0% with PYK2; 3% with QSK; 5% with RAF1. In addition, the “%Inh” value with RET is recorded as 8%; in the assay on RIOK1, 3%; in the assay on RIOK2, 34%; with RIOK3 it was 5%; in the assay on RIPK1 it was 9%; with RIPK2, 10%. Besides, the “%Inh” value in the assay with RIPK4 and in the assay with RIPK5 was 0% in each case.

As for `Cn1cncc1-c1ccc2ncnc(Nc3ccc(OCc4ccccc4)cc3)c2c1` [GW320571], the “%Inh” value was determined as 16% in the assay on PRKCQ; 26% in the assay on PRKD1; 5% in the assay with PRKD2; 15% in the assay with PRKD3; 26% in the assay on PRKG1; 0% in the assay with PRKG2. Moreover, the “%Inh” value was 0% in the assay with PRKR; 4% with PRKX; 0% with PRP4; 34% in the assay on PYK2; 16% in the assay with QSK; 13% in the assay on RAF1. The “%Inh” value in the assay on RET turned out to be 0%; in the assay on RIOK1, 32%; in the assay on RIOK2, 26%; with RIOK3 it was 15%; in the assay on RIPK1, 18%; in the assay with RIPK2, 93.1%. Moreover, the “%Inh” value in the assay with RIPK4 and in the assay with RIPK5 was 0% throughout.

For `Cn1ccc2ncnc(Oc3ccc(Nc4nc5ccccc5[nH]4)cc3)c21`, the “%Inh” value was 0% in the assay with PRKCQ; 44% in the assay with PRKD1; 8% in the assay with PRKD2; 0% with PRKD3; 0% in the assay with PRKG1; 0% in the assay with PRKG2. The “%Inh” value is 0% in the assay with PRKR; 3% in the assay with PRKX; 25% with PRP4; 41% in the assay on PYK2; 0% in the assay with QSK; 0% with RAF1. In addition, the “%Inh” value in the assay on RET, in the assay on RIOK1, in the assay with RIOK2, in the assay with RIOK3, in the assay on RIPK1 and with RIPK2 was 0% each time. For the same compound, the “%Inh” value with RIPK4 and in the assay with RIPK5 was 0% in each case.

As to `Cc1cc(N2Cc3ccccc3C2)nc(Nc2ccc(S(=O)(=O)N3CCOCC3)cc2)n1.Cl` [GSK1669917], the “%Inh” value with PRKCQ, in the assay with PRKD1, in the assay with PRKD2, with PRKD3, with PRKG1 and in the assay on PRKG2 was 0% in each case. The “%Inh” value was 0% in the assay on PRKR; 0% with PRKX; 16% in the assay with PRP4; 0% with PYK2; 2% with QSK; 0% in the assay with RAF1. Also, the “%Inh” value in the assay on RET stood at 0%; in the assay with RIOK1, 24%; with RIOK2, 0%; in the assay on RIOK3, 25%; in the assay on RIPK1, 0%; in the assay with RIPK2, 0%. Further, the “%Inh” value is listed as 98.9% with RIPK4 and 6% in the assay with RIPK5.

With `Cc1cccc(-c2cc(Nc3ccncc3)c3ccccc3n2)n1` [GSK223675], the “%Inh” value in the assay on PRKCQ came to 0%; in the assay on PRKD1, 91.1%; in the assay on PRKD2, 96%; with PRKD3 it was 100%; in the assay on PRKG1 it was 0%; in the assay on PRKG2, 0%. In addition, the “%Inh” value in the assay on PRKR turned out to be 0%; in the assay with PRKX, 16%; with PRP4, 19%; in the assay with PYK2, 14%; in the assay on QSK, 0%; in the assay on RAF1, 6%. Besides, the “%Inh” value in the assay on RET stood at 0%; in the assay on RIOK1, 19%; with RIOK2, 0%; in the assay on RIOK3 it was 29%; with RIPK1 it was 0%; in the assay on RIPK2 it was 6%. The “%Inh” value in the assay with RIPK4 worked out at 21%; in the assay on RIPK5, 6%.

Turning to `O=C(Nc1ccc2c(c1)OCO2)NC1CCN(c2ccnc(Nc3ccc(F)cc3)n2)C1` (stereo not drawn) [GSK1379724], the “%Inh” value was found to be 0% in the assay on PRKCQ; 16% in the assay on PRKD1; 5% in the assay with PRKD2; 0% in the assay on PRKD3; 0% in the assay on PRKG1; 0% in the assay on PRKG2. The “%Inh” value with PRKR was determined as 0%; in the assay with PRKX, 0%; in the assay on PRP4 it was 17%; in the assay on PYK2, 0%; in the assay on QSK it was 8%; in the assay on RAF1, 16%. In addition, the “%Inh” value in the assay with RET was 22%; in the assay with RIOK1, 9%; with RIOK2, 0%; in the assay with RIOK3, 5%; with RIPK1, 0%; in the assay on RIPK2, 0%. The “%Inh” value was found to be 11% in the assay with RIPK4 and 0% with RIPK5.
